This is part of a sample that, as a whole, favours compounds with a hit. Of some 79,000 tested, about 15% had one in any assay. Values without a mark were called inactive. The source made the active and inactive calls. Cut-off read from the data, not from the text of the source: active = growth inhibition above about 70%; inactive = the rest.

We go through 20 compounds from PubChem BioAssay (NCI).

The nature of assay [1]: NCI Yeast Anticancer Drug Screen. Data for the rad50 strain (AID 155).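 Note: 0% = growth of vehicle-only cultures of the same strain.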 As to conditions: S. cerevisiae rad50 strain growth inhibition; at 50.0 µM; active compounds read high. The procedure, abridged:
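Compounds were tested on a yeast strain with an engineered DNA damage repair alteration; the reported value is growth inhibition normalised to vehicle treatment.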

Assay [2] in a line: NCI Yeast Anticancer Drug Screen. Data for the mec2-1 strain (AID 157). The following applies: S. cerevisiae mec2-1 strain, at 50.0 µM, active compounds read high. The method in brief: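 Readout is yeast growth inhibition, normalised to vehicle-treated controls, in the mec2-1 strain exposed to compound.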
Assay [3] can be described thus: NCI Yeast Anticancer Drug Screen. Data for the sgs1 mgt1 strain (AID 161).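 Note: 0% = growth of cultures given vehicle only.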 The following applies: S. cerevisiae sgs1 mgt1 strain, at 50.0 µM, active compounds read high. The method in brief: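 Growth of a repair-deficient yeast mutant was monitored after compound treatment and expressed as inhibition relative to vehicle-treated cultures.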
Assay [4] can be described thus: NCI Yeast Anticancer Drug Screen. Data for the cln2 rad14 strain (AID 165).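 Note: 0% = growth equal to vehicle treated cultures.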 The following applies: S. cerevisiae cln2 rad14 strain, at 50.0 µM, active compounds read high. The method in brief: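 Relative to vehicle controls, growth inhibition of compound-treated cln2 rad14 yeast was recorded.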
Assay [5] in a line: NCI Yeast Anticancer Drug Screen. Data for the bub3 strain (AID 167). As to conditions: S. cerevisiae bub3 mutant strain, at 50.0 µM, active compounds read high. The method in brief: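 Growth of a checkpoint-deficient yeast mutant is measured after compound exposure. Values represent inhibition relative to vehicle.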
Assay [6] can be described thus: NCI Yeast Anticancer Drug Screen. Data for the mlh1 rad18 strain (AID 175). As to conditions: S. cerevisiae mlh1 rad18 strain growth inhibition; at 50.0 µM; active compounds read high. The procedure, abridged: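 Test agents were incubated with a yeast strain of defined genotype (DNA damage repair defect). Inhibition of growth was derived by comparison with vehicle-exposed cultures.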

Consider `CN(/N=C/c1ccccn1)C1=NCCN1`, for which the growth inhibition in assay [1] is -23.9%; in assay [2], -29.4%; in assay [3] it was -31.2%; in assay [4], 2.75%; in assay [5], 6.55%; in assay [6], -21.4%.
As to `CN(C=O)c1ccc([N+](=O)[O-])cc1`, the growth inhibition in assay [1] is 7.1%; in assay [2], -6.5%; in assay [3], -7.15%; in assay [4] it was 5.7%; in assay [5], 1.4%; in assay [6], -3.4%.
With `COC1OC2COC(C)(c3ccccc3)OC2C(O)C1[NH-].COC1OC2COC(C)(c3ccccc3)OC2C(O)C1[NH-].[Cl][Pt+2][Cl]` (stereo not given), the growth inhibition in assay [1] was -0.25%; in assay [2] it was -2.7%; in assay [3], -7.8%; in assay [4], -25.3%; in assay [5], -3.05%; in assay [6], 35.4%.
With `CCc1c(C)nc2cc(-c3cc(C)n4c(=O)c(CC)c(C)nc4c3)cc(C)n2c1=O`, the growth inhibition in assay [1] was 1.6%; in assay [2] it was 9.95%; in assay [3], -12.7%; in assay [4], 1.2%; in assay [5], 3.2%; in assay [6] it was 3.95%.
As for `Cc1nn(C(=O)c2ccccn2)c(-c2ccccc2)c1N=Nc1ccc(S(=O)(=O)Nc2ncccn2)cc1`, the growth inhibition in assay [1] is 26.4%; in assay [2], -6%; in assay [3], 17.9%; in assay [4] it was 12.5%; in assay [5], 1.5%; in assay [6] it was 40.4%.
As to `O=C(CCc1ccc(O)c(O)c1)OCCc1ccccc1`, the growth inhibition in assay [1] is 89.2% (active); in assay [2], 89.8% (active); in assay [3], 90.9% (active); in assay [4] it was 88% (active); in assay [5], 87.5% (active); in assay [6] it was 89.2% (active).
`Nc1ccc2c(c1)C(=O)c1cc(C(=O)O)ccc1-2`: the growth inhibition in assay [1] is 21.2%; in assay [2], -2.55%; in assay [3], 9.75%; in assay [4], 15.9%; in assay [5], 12.8%; in assay [6] it was -10.1%.
As to `CC(C)(C)NCCCCCO`, the growth inhibition in assay [1] is -11.8%; in assay [2] it was 17.6%; in assay [3] it was 16.1%; in assay [4], -8.35%; in assay [5] it was -5.7%; in assay [6] it was -16.1%.
Take `C=C1C(=O)OC2/C=C(\C)C(O)CC(O)C(C)(O)CC(OC(=O)/C(C)=C/C)C12` (stereo not given): the growth inhibition in assay [1] is -0.7%; in assay [2], -25.2%; in assay [3] it was -10.4%; in assay [4], 14.1%; in assay [5], 6.5%; in assay [6] it was -10.8%.
For the compound `CSCCC(NC(=O)c1cnc2ccccc2n1)C(=O)O` (stereo not given), the growth inhibition in assay [1] was -4.55%; in assay [2], 2.6%; in assay [3], 11.2%; in assay [4], 5.55%; in assay [5] it was 14.7%; in assay [6] it was -17.1%.
For `Cc1cccc2c3c(ccc12)C(=O)OC3=O`, the growth inhibition in assay [1] is -0.3%; in assay [2], -2.85%; in assay [3] it was 4.1%; in assay [4], -22.3%; in assay [5] it was -6.5%; in assay [6], 4.25%.
As to `CC(=O)OC(C)(C)[C@@H]1CC[C@H](C)C2=C(C1)[C@@H](C)CC2`, the growth inhibition was -13.8% in assay [1]; -30.9% in assay [2]; -23.9% in assay [3]; 2.05% in assay [4]; -16.1% in assay [5]; -16.1% in assay [6].
With `COc1ccc(/C=[N+](\[O-])[C@H](COCc2ccccc2)c2ccccc2)cc1`, the growth inhibition in assay [1] was 18.4%; in assay [2], -18.3%; in assay [3], 0.05%; in assay [4], -1.6%; in assay [5] it was 6.6%; in assay [6] it was 4.3%.
As for `O=C([O-])c1cc(I)cc(I)c1[OH2+].O=C([O-])c1cc(I)cc(I)c1[OH2+].[Mn+2]`, the growth inhibition in assay [1] is -1.55%; in assay [2], -19.4%; in assay [3] it was -6.2%; in assay [4], -23.7%; in assay [5], -46%; in assay [6] it was 5.8%.
Regarding `O=C(NCCc1ccccc1)c1ccc(Cl)cc1`, the growth inhibition was 6.25% in assay [1]; 9.8% in assay [2]; 9.9% in assay [3]; 10.8% in assay [4]; 26% in assay [5]; 1.5% in assay [6].
Turning to `O=C1CN(c2ccccc2)C(=O)CN1/N=C/c1ccc[nH]1`, the growth inhibition in assay [1] was -27.4%; in assay [2], -7.55%; in assay [3], -4.9%; in assay [4], -21.4%; in assay [5], -7.7%; in assay [6] it was -13.4%.
For `CC(C)C1OCC=CCO1`, the growth inhibition in assay [1] was 7.65%; in assay [2], -6.7%; in assay [3], -13.2%; in assay [4] it was -9.85%; in assay [5], 13.7%; in assay [6], -3%.
Consider `Cc1cccc2c1Oc1ccccc1C2NC(=O)OCCCl` (stereo not given), for which the growth inhibition is 1.8% in assay [1]; 13.1% in assay [2]; 8.7% in assay [3]; -37% in assay [4]; 0.85% in assay [5]; 12.8% in assay [6].
For `Cn1cc(C(=O)C2CCCCC2)ccc1=O`, the growth inhibition in assay [1] was -4.6%; in assay [2], -11.8%; in assay [3], -2.6%; in assay [4], 15.9%; in assay [5], -14.2%; in assay [6], -19.3%.
On to `O=C(c1cccc(Cl)c1)c1cccc2ccccc12`, for which the growth inhibition was -1.7% in assay [1]; 5.6% in assay [2]; 19.6% in assay [3]; -37% in assay [4]; 41.9% in assay [5]; -10.2% in assay [6].
